Experimental data reported in PubChem BioAssay.
Activity calls are given as the source filed them.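 The calls were made as follows, unless noted: active = visual image review flags a hit and inhibition of aggregation exceeds 20%; inconclusive = visual hit but inhibition at or below 20%; inactive = no hit on visual image review.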

Experiments:
[1] = inhibitors of TNFa-induced NFkB p65 translocation, primary screen, imaging, HUVEC, MLSMR starter and 10KST1 sets (AID 438;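 active = inhibition above 20% together with a positive visual image hit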;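 also: compound added about 3h40 before a 20 min TNFalpha stimulation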;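 as to inhibition: signal is the nuclear over cytoplasmic p65 intensity ratio per well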); settings: HUVEC TNFa-induced p65 nuclear translocation; cell count: measured here: nuclei count (cytotoxicity indicator), at 2.08 µM; inhibition: at 2 µM, stronger effect = higher value, 0% TNFa-plus-vehicle, 100% no-TNFa wells
[2] = inhibitors of mutant huntingtin aggregation, primary screen, imaging, exon1htt(103Q)mCFP cells, high-content imaging (AID 483); settings: exon1htt(103Q)mCFP cell line, aggregate imaging, at 2 µM; inhibition of aggregation: stronger effect = higher value; nuclei count: measured here: cell count, toxicity;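 also: compound exposure lasted 3 days before fixation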;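 as to nuclei count: percent of the per-plate median nuclei count of sample wells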
[3] = inhibitors of E-selectin induction by TNFa, primary screen, imaging, HUVEC, immunofluorescence, MLSMR starter and 10KST1 sets (AID 487;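 active = visually confirmed hit in the image check and inhibition above 20%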;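 as to inhibition: signal is fraction of cell area covered by stained E-selectin grains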;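 as to nuclei count: 100% = median nuclei count of all wells on the same plate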); settings: HUVEC TNFalpha-induced E-selectin immunofluorescence imaging, at 2 µM; inhibition: stronger effect = higher value; nuclei count: measured here: cell number, toxicity
[4] = target: Voltage-gated potassium channel subunit beta-2 (Rattus norvegicus) (UniProt P62483); experiment: KvBeta enzyme negative modulators, primary screen, biochemical, NADPH fluorescence (AID 622;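 active = fluorescence slope higher than the sample average by over 3 SD, cut at about -0.22 in these data, passing the limit was not always enough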;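 also: slope of raw intensity against log time taken from 70 to 1610 s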); settings: recombinant KvBeta, 4-cyanobenzaldehyde reduction, at 10 µM, stronger effect = higher value
Voltage-gated potassium channel subunit beta-2 (Rattus norvegicus), sequence (P62483 whole entry, looked up): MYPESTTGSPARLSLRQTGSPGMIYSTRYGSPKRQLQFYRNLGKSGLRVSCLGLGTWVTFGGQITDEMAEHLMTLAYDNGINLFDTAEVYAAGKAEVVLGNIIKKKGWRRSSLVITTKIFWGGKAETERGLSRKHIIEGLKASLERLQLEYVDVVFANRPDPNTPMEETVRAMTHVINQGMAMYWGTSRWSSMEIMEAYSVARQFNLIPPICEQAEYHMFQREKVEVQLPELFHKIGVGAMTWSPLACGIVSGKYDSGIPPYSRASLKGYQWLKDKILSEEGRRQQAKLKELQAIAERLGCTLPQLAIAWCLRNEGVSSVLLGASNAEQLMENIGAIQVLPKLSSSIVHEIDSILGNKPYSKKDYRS

[5] = target: Voltage-gated potassium channel subunit beta-2 (Rattus norvegicus) (UniProt P62483); experiment: KvBeta positive modulators, primary screen, biochemical, NADPH fluorescence (AID 623;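 active = NADPH fluorescence slope more negative than the mean of all samples by about 3 SD, 99.7% confidence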;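 also: fluorescence intensity change per second fitted from 20 to 320 s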); settings: Recombinant KvBeta, NADPH fluorescence decrease slope, 10 min; at 10 µM; stronger effect = lower value
[6] = target: Alpha-2C adrenergic receptor (Homo sapiens) (UniProt P18825); experiment: modulators of alpha2C/GIRK thallium flux, primary screen, cell-based, HEK293 alpha2C/GIRK1/2 (AID 624;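 active = fluorescence slope after compound addition differing from the mean of all screened samples at 99.7% confidence, in either direction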;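 also: slope of fluorescence ratio to pre-addition baseline per second over 15 to 24 s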); settings: thallium flux BTC fluorescence, at 10 µM, actives lie on both sides
Alpha-2C adrenergic receptor (Homo sapiens), sequence (P18825 whole entry, looked up): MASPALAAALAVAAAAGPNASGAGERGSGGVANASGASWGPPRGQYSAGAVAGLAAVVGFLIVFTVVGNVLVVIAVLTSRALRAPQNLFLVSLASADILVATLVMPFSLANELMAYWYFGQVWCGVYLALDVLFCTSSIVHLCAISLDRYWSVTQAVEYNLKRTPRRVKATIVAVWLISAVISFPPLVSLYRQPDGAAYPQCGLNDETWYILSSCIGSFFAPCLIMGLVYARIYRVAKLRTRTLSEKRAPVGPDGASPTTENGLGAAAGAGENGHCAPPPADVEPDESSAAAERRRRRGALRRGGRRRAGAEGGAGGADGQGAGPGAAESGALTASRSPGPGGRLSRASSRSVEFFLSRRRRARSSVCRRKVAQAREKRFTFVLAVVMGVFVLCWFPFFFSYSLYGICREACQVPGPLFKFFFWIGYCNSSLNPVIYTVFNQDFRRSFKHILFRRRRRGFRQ

[7] = inhibitors of Sendai virus-induced IRF3 signaling, primary screen, TLR/RLR signaling modifier project, cell-based, Sendai virus stimulus, luciferase, 10K MLSCN set (AID 602276;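 active = inhibition at or above 50% at 10 µM; inactive = inhibition below 50%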;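 also: firefly luciferase from ISG56 promoter only with Renilla not read in this screen; 0% = Sendai virus plus DMSO and 100% = medium plus DMSO without virus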); settings: HEK293 RL24 IRF3 luciferase reporter, at 10 µM, stronger effect = higher value
[8] = inhibitors of poly I:C-induced TLR3 signaling, primary screen, cell-based, poly I:C stimulus, luciferase, 10K MLSCN set (AID 602277;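 active = inhibition of the reporter signal at or above 50%; inactive = inhibition below 50%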); settings: HEK293-TLR3 RL24 IRF3 luciferase reporter, at 10 µM, stronger effect = higher value

Compound	cell count [1]	inhibition [1]	inhibition of aggregation [2]	nuclei count [2]	inhibition [3]	nuclei count [3]	fluorescence slope [4]	NADPH fluorescence slope [5]	slope [6]	inhibition [7]	inhibition [8]
CCS(=O)(=O)N1CCC(C(=O)NC2CCCCCCC2)CC1	649	-9.4% (inactive)	-9.5% (inactive)	104%	-113% (inactive)	128%	-0.378 (inactive)	1.4e-05 (inactive)	0.00549 (inactive)	-13% (inactive)	-6.47% (inactive)
N#Cc1ccccc1NC(=O)CSc1nnc(-c2ccccc2)n1-c1ccccc1	556	-25.3% (inactive)	-20.9% (inactive)	99.9%	-1.6% (inactive)	83.7%	-0.603 (inactive)	-1.9e-05 (inactive)	0.00673 (inactive)	1.9% (inactive)	24.8% (inactive)
CCCCOn1c(C)c(C(=O)OCC)c2c3nonc3ccc21	596	-27.1% (inactive)	-30.2% (inactive)	116%	-12.4% (inactive)	101%	-0.458 (inactive)	6.8e-06 (inactive)	0.00452 (inactive)	-10.2% (inactive)	-12.6% (inactive)
Cc1csc(NC(=O)CSc2nnc(Cc3cccn3C)n2-c2ccc(F)cc2)n1	688	-3.4% (inactive)	12.8% (inactive)	74%	-48.6% (inactive)	105%	-0.57 (inactive)	2e-05 (inactive)	0.00588 (inactive)	-11.3% (inactive)	8.94% (inactive)
COCCCNC(=O)c1ccccc1NS(=O)(=O)c1ccc(C)cc1	369	-0.9% (inactive)	-9% (inactive)	122%	-66.6% (inactive)	72.3%	-0.423 (inactive)	-1.5e-05 (inactive)	0.00558 (inactive)	11.8% (inactive)	16.1% (inactive)
COc1ccc(C(=O)NCCc2nnc(SCc3nc4ccccc4c(=O)[nH]3)n2C)cc1	357	-6.6% (inactive)	-8.1% (inactive)	101%	-85.5% (inactive)	112%	-0.501 (inactive)	-3.6e-05 (inactive)	0.00496 (inactive)	18.2% (inactive)	18.8% (inactive)
Cc1cccc2cc(CN(CC3CCCO3)C(=O)c3cnccn3)c(=O)[nH]c12 (centres undefined)	257	18.6% (inactive)	5.3% (inactive)	45.1%	-41% (inactive)	113%	-0.401 (inactive)	-9.9e-06 (inactive)	0.00355 (inactive)	8.77% (inactive)	32.1% (inactive)
Cc1ccc(-c2noc(CCC(=O)NCCc3ccccc3Cl)n2)cc1	287	-1.2% (inactive)	19.9% (inactive)	91%	5.2% (inactive)	88.4%	-0.409 (inactive)	-3.6e-05 (inactive)	0.00258 (inactive)	10.3% (inactive)	21.8% (inactive)
CCN(c1ccc2c(c1)OCO2)S(=O)(=O)c1cc(Br)cc2c1N(C(=O)C1CC1)CC2	341	-14.4% (inactive)	1.3% (inactive)	99.8%	-9% (inactive)	147%	-0.525 (inactive)	-0.000116 (inactive)	0.00411 (inactive)	11.9% (inactive)	21.6% (inactive)
O=C(CSc1ncccn1)NCc1ccccc1	362	2.5% (inactive)	12.3% (inactive)	103%	36.4% (inactive)	120%	-0.531 (inactive)	3.2e-05 (inactive)	0.00529 (inactive)	-29.7% (inactive)	-47.8% (inactive)
COc1ccc(NC(=O)CN(c2ccc(C)cc2)S(C)(=O)=O)c(OC)c1	498	10.1% (inactive)	-0.7% (inactive)	92.5%	-180% (inactive)	139%	-0.392 (inactive)	-6e-05 (inactive)	0.0037 (inactive)	4.75% (inactive)	25.6% (inactive)
CCCCOCCCNC(=O)c1ccc(NC(C)=O)cc1	416	-1.6% (inactive)	1.3% (inactive)	99.3%	8.8% (inactive)	115%	-0.45 (inactive)	7.9e-06 (inactive)	0.00392 (inactive)	-11% (inactive)	3.52% (inactive)
C=CCOc1ccc(C2/C(=C(\O)c3c(C)[nH]c(C(=O)OC)c3C)C(=O)C(=O)N2CCN(C)C)cc1 (centres undefined)	462	0.5% (inactive)	-6.9% (inactive)	99.7%	-96.2% (inactive)	118%	-0.536 (inactive)	-1.1e-05 (inactive)	0.00355 (inactive)	13.2% (inactive)	26.6% (inactive)
COc1ccccc1N1CCN(CC(O)c2ccc3cc[nH]c3c2)CC1 (centres undefined)	633	-3.9% (inactive)	3.6% (inactive)	114%	-43.4% (inactive)	105%	-0.54 (inactive)	-1.4e-05 (inactive)	0.0062 (inactive)	-0.148% (inactive)	27.7% (inactive)
